This is an account of results in PubChem BioAssay AID720579 (National Center for Advancing Translational Sciences (NCATS), 2013).

The campaign covered roughly 310,000 compounds. About 1,900 (0.61%) were called active. Entries that show only a call come without a potency. Inconclusive results (about 8%) are left out. The full list was thinned out, with actives kept by preference. A number with no mark means an inactive call. Calls come from the whole dose curve; tested in A549 cells.
Potency is the fitted concentration of half-maximal effect.

This experiment in a line: qHTS for Stage-Specific Inhibitors of Vaccinia Orthopoxvirus: mCherry Reporter Primary qHTS. Note: nearly all actives have a fitted effect of over 35% in size. The conditions noted are these: Vaccinia virus mCherry reporter infection, fluorescence; series mostly up to 36.5 µM.
As to `CCOC(=O)[C@]12CCCC=C1N(Cc1ccc(Cl)cc1Cl)C(=O)[C@H](CC(=O)N1CCCCC1)C2`, the Potency result is “inactive”.

For the compound `CCc1cc(C(=O)N(CC)CC(=O)Nc2c(F)cccc2F)sc1C`, the Potency entry is “inactive”.

For the compound `CN(CC(=O)O)C(=O)c1ccccc1`, the Potency result was “inactive”.

For the compound `NC(=S)NN=Cc1ccc(OC(=O)COc2cc(Cl)c(Cl)cc2Cl)cn1`, the Potency is 11.2 µM (active).

Regarding `Cc1ccc(S(=O)(=O)Nc2nc(C)cc(N/N=C/c3ccc(O)cc3)n2)cc1`, the Potency result was “inactive”.

Take `CC(C)(C)NCC(O)COc1cccc2[nH]c(=O)[nH]c12` (stereo not given): the Potency result is “inactive”.

In the case of `CCOC1=C2[C@@H](CN(S(=O)(=O)c3ccc(C)cc3)[C@H]2c2ccccc2F)[C@H]2C(=O)N(Cc3ccccc3)C(=O)[C@H]2C1`, the Potency result was “inactive”.

As for `O=C(CC(CC(=O)c1ccccc1)c1ccco1)c1ccccc1`, the Potency result is “inactive”.

Turning to `Cc1ccccc1S(=O)(=O)N1[C@@H](c2cccc(Cl)c2)C(C(=O)OC(C)(C)C)=CC[C@H]1c1ccc(Cl)cc1`, the Potency result is “inactive”.

`Cc1cn(COC/C=C/c2ccccc2)c(=O)[nH]c1=O`: the Potency entry is “inactive”.

As to `C/C(=N\NC(=O)c1ccccc1C)c1ccc(N2CCOCC2)cc1`, the Potency entry was “inactive”.

For the compound `CN(C(=O)c1cccc(NC(=O)Cc2cccc(NC(=O)C3CCCN(C(=O)C4CC4)C3)c2)c1)C1CCC1` (stereo not given), the Potency entry was “inactive”.

`CCCn1c(=N)n(CC(=O)c2ccc(Cl)c(Cl)c2)c2ccccc21`: the Potency entry is “inactive”.

Take `COc1cccc(C(O)c2nc(-c3ccc(C)c(C)c3)cs2)c1` (stereo not given): the Potency result was “inactive”.

Consider `CCNC(=O)N1c2ccccc2Sc2ccccc21`, for which the Potency entry was “inactive”.

Regarding `CC(C)c1cc(N=O)cc(C(C)C)c1O`, the Potency entry was “inactive”.

Take `N#CCc1ccc(OC(=O)c2cccnc2)cc1`: the Potency entry was “inactive”.

Consider `CCOC(=O)[C@]12CCCC=C1N(Cc1cccc3ccccc13)C(=O)[C@H](CC(=O)NCC13CC4CC(CC(C4)C1)C3)C2`, for which the Potency entry was “inactive”.

As for `O=C(N/N=C/c1ccc2c(c1)OCO2)c1ccc(Cn2cc([N+](=O)[O-])cn2)o1`, the Potency result is “inactive”.

In the case of `COc1ccc(/C=C/c2ccccn2)cc1OC`, the Potency entry was “inactive”.

`O=C(Nc1ccc2c(c1)OCCO2)C(C1CC1)N1CCC(Cc2ccccc2)CC1` (stereo not given): the Potency result was “inactive”.

For the compound `CCc1ccc2c(c1)C1(NN=C(c3ccccc3)S1)C(=O)N2` (stereo not given), the Potency is 14.1 µM (active).

For the compound `COc1ccc(C(=O)Oc2cc(/C=N/NS(=O)(=O)c3ccc(C)cc3)ccc2OC)cc1`, the Potency entry was “inactive”.

As for `Cc1ccnc(NC(=O)C2CCN(S(=O)(=O)c3c(C)c(C)cc(C)c3C)CC2)c1`, the Potency was 11.2 µM (active).

Regarding `O=C(Nc1ccc(Cl)cn1)c1ccccc1-c1ccccc1`, the Potency result is “inactive”.

As to `COc1ccc(NC(=O)c2nc(-n3nc(C)cc3C)ccc2Cl)cc1Cl`, the Potency entry was “inactive”.

As to `C=CCC[C@H](Cc1ccc(F)cc1)C(=O)OC[C@@H](Cc1c[nH]c2ccccc12)NC(=O)[C@H](CC=C)CC(=O)N[C@H](CO)Cc1ccccc1`, the Potency result is “inactive”.

Turning to `CN(C)C(CNC(=O)c1cccc(S(=O)(=O)N2CCc3ccccc3C2)c1)c1ccccc1` (stereo not given), the Potency entry is “inactive”.

As to `CC(C)=C(NC(=O)c1ccccc1)C(=O)N/N=C(\C)c1ccccc1O`, the Potency entry is “inactive”.

With `C/C=C/NNC(=O)Cc1ccc(OC)cc1`, the Potency is 11.2 µM (active).

As for `CC(C)NC(=O)c1ccc(Cl)cc1Cl`, the Potency result was “inactive”.

For `O=C(NCCOc1ccccc1)N1[C@H]2CC[C@@H]1C=C(c1ccc(F)cc1OCc1ccccc1)C2`, the Potency result is “inactive”.

`O=C(c1ccccc1)N1CCN(c2cc(-c3ccccc3)nc3cc(-c4cccc(Cl)c4)nn23)CC1`: the Potency entry was “inactive”.

Take `COC(=O)c1cc(-c2cccs2)nc2ccccc12`: the Potency result is “inactive”.

With `CC1(C(=O)NS(=O)(=O)c2ccccc2)CCN1C(=O)C/C=C/c1ccccc1` (stereo not given), the Potency entry is “inactive”.

On to `COc1ccc(C(C(=O)Nc2c(C)cccc2C)N2CCN(c3ccc(C)cc3)CC2)cc1` (stereo not given), for which the Potency result was “inactive”.

With `C/C=C/C(=O)OCc1csc(CC(=O)Nc2ccccc2C)n1`, the Potency was 5.01 µM (active).

Turning to `Cc1cccc(N2CCN(c3ccc(NC(=O)/C=C\C(=O)O)cc3)CC2)c1`, the Potency result was “inactive”.

On to `CCOC(=O)c1ccccc1C(=O)N1CCOCCOCCOCC1`, for which the Potency entry is “inactive”.

`CCCCCCOc1ccc(OC(=O)c2cccnc2)cc1`: the Potency was 10 µM (active).

As to `COc1ccc2c(Cl)c(-c3nnco3)sc2c1`, the Potency entry is “inactive”.

In the case of `CN(Cc1ccccc1)C(=O)c1ccc(COc2ccccc2)cc1`, the Potency entry was “inactive”.

Consider `COC(=O)Cc1ccc(Oc2ncc(C(F)(F)F)cc2Cl)cc1`, for which the Potency result was “inactive”.

As to `C=CC[C@@H](CC(=O)N[C@@H](CO)Cc1ccccc1)C(=O)N[C@H](COC(=O)[C@H](CC=C)CC(=O)OC(C)(C)C)Cc1ccccc1`, the Potency entry is “inactive”.

For the compound `COc1cc(CNc2ncnc3c2ncn3[C@H]2CN(Cc3cccs3)C[C@@H](CO)O2)cc(OC)c1OC`, the Potency result is “inactive”.

Regarding `O=c1[nH]c(NCCO)nnc1Cc1ccc(Cl)cc1`, the Potency result was “inactive”.

Regarding `Cc1c(Cl)c([N+](=O)[O-])nn1Cc1ccc(C(=O)N/N=C\c2cc(Cl)ccc2O)o1`, the Potency was 6.31 µM (active).

Turning to `CCc1nc2c(OCc3ccc(C(=O)OC)cc3)cccn2c1N(C)C(=O)C(C)C`, the Potency result was “inactive”.

For the compound `CCCCN(C(C)=O)c1ccc2c(c1)C1CC2CCN1Cc1ccccc1` (stereo not given), the Potency entry was “inactive”.

For `CN(C)C1=C2C=CC=CC2/C(=C2/C=Cc3ccccc32)C=C1` (stereo not given), the Potency entry is “inactive”.

On to `OC(c1ccccc1)c1nc(-c2cnc3ccccc3c2)cs1` (stereo not given), for which the Potency entry is “inactive”.

Regarding `CC1(C(=O)Nc2ccc3c(c2)OCCO3)CCN1C(=O)Cc1cc(F)ccc1F` (stereo not given), the Potency result is “inactive”.

As to `COC(=O)CC1C(C)(C)C(OC(C)=O)C2CC3=C4CC(=O)OC(c5ccoc5)[C@]4(C)CCC3[C@@]1(C)C2=O` (stereo not given in full), the Potency result was “inactive”.

Turning to `COc1ccc(CN2CCOC2=O)cc1OC`, the Potency entry was “inactive”.

With `COC(=O)c1ccc(NC(=O)CSc2nnc(CNc3ccc(OC)cc3)n2C)cc1`, the activity change, negative = inhibition is -12.7% [at 1.46 µM].

As for `CCOc1ccc(C(NC(=O)c2cc(OC)c(OC)c(OC)c2)c2cc(Cl)c3cccnc3c2O)cc1` (stereo not given), the Potency was 10 µM (active).

Consider `Cc1cccc(Nc2cc(C)nc(-n3nc(C)cc3C)n2)c1`, for which the activity change, negative = inhibition was -3.8% [at 7.34 µM].

As for `CCc1oc(-c2ccc(OC)cc2)c(C(=O)OCCCCCO)c1C(C)OCCO` (stereo not given), the Potency result is “inactive”.

With `COc1ccc(C(C)(C)C)cc1NC(=O)CN(C)C1=NS(=O)(=O)c2ccccc21`, the Potency entry was “inactive”.

Consider `COc1cc(C(=O)N[C@@H](C)C(=O)NCc2ccco2)cc(OC)c1OC`, for which the Potency result is “inactive”.

Turning to `CC(OC(=O)c1ccc(Cl)cc1O)C(=O)NCCC1=CCCCC1` (stereo not given), the Potency result is “inactive”.

`O=C1NC(Cc2ccccc2)c2nc3ccc(Br)cc3c(=O)n2-c2cc3ccccc3cc21` (stereo not given): the Potency result is “inactive”.

Take `Cc1ccc2nc(-c3ccco3)c(Cc3cccc(Cl)c3)n2c1`: the Potency result is “inactive”.

On to `CN(C(=O)CN1CCN(c2cc(-c3ccc(OCc4ccccc4)cc3)ncn2)CC1)c1ccccc1`, for which the Potency was 7.94 µM (active).

On to `CC1(C(=O)Nc2cccnc2)Cc2c(-c3ccccc3)ccnc2O1` (stereo not given), for which the Potency result is “inactive”.

Regarding `O=C(OCc1ccccc1)N1CCC2CC1c1cc(N3CCN(S(=O)(=O)c4cc(Cl)cc(Cl)c4)CC3)ccc12` (stereo not given), the Potency entry is “inactive”.

For the compound `CC(C)c1cccc(-c2csc(C(O)c3ccccc3)n2)c1` (stereo not given), the Potency result was “inactive”.

Take `COc1ccc(CC2c3cc(OC)c(OC)cc3CC[N+]2(C)CCC(=O)OCCCCCOC(=O)CC[N+]2(C)CCc3cc(OC)c(OC)cc3C2Cc2ccc(OC)c(OC)c2)cc1OC` (stereo not given): the Potency is 15.8 µM (active).

As to `Cc1ccc2nc(-c3ccccc3)c(CC3CCCCC3)n2c1`, the Potency result is “inactive”.

For the compound `COc1ccc2sc(-c3ccc(N(C)C)cc3)c(C#CCO)c2c1`, the Potency was 12.6 µM (active).

`O=C(Nc1cccc(NC(=O)c2ccc(Br)cc2)c1)c1ccccc1`: the Potency entry was “inactive”.

For the compound `O=C(N/N=C/c1ccccc1O)/C(=C/c1ccccc1)CCO`, the Potency is 7.08 µM (active).

In the case of `CN(C)S(=O)(=O)c1cccc(NC(=O)Cc2ccsc2)c1`, the Potency is 12.6 µM (active).

On to `CCN(CC)S(=O)(=O)c1ccc(N2CCCC2)c(NC(=O)c2ccc([N+](=O)[O-])o2)c1`, for which the Potency is 14.1 µM (active).

Consider `c1ccc(C(=NNc2nc3ccccc3s2)c2ccccn2)cc1`, for which the Potency is 7.08 µM (active).

Take `CC(=O)C1=CCC(c2ccccc2)N(S(=O)(=O)c2ccc(C)cc2)C1` (stereo not given): the Potency entry is “inactive”.

As for `Cc1cc(C)c2c(=O)n3c(nc2c1)C(CC(C)C)NC(=O)c1cc2ccccc2cc1-3` (stereo not given), the Potency was 10 µM (active).

`O=[N+]([O-])c1ccc(F)cc1Oc1nc(-c2cccnc2)nc2ccccc12`: the Potency is 3.55 µM (active).

`COc1ccc(-c2coc3c(C(=O)NC(C)C)cccc23)c(C)c1`: the Potency result was “inactive”.

As for `COc1cc(Cl)c(C)cc1Nc1nnc(-n2nc(C)cc2C)c2ccccc12`, the Potency entry was “inactive”.

On to `CCOC(=O)[C@]12CCCC=C1N(CCC1=CCCCC1)C(=O)[C@H](CC(=O)N1CCN(C(=O)c3ccco3)CC1)C2`, for which the Potency result is “inactive”.

On to `S=C(NCc1cccnc1)Nc1ccc(Cl)cc1Cl`, for which the Potency entry was “inactive”.

Take `C=CC[C@@H](Cc1ccc(F)cc1)C(=O)OC[C@H]1CCCN1C(=O)[C@H](CC=C)CC(=O)N(CCO)Cc1ccccc1`: the Potency entry was “inactive”.

Consider `COc1ccc(NC(=O)CN2C(=O)NC(C)(c3ccccc3)C2=O)cn1` (stereo not given), for which the Potency entry is “inactive”.

In the case of `Cc1ccccc1-c1ccc(Nc2ccc(C(=O)N3CCOCC3)cc2)nn1`, the Potency entry was “inactive”.
